By AC50 is commonly meant the concentration giving half of the maximal activity seen.

Drawing on PubChem BioAssay (EPA / NIEHS), this text covers outcome and AC50 for 20 compounds.

Test [1] concerns the target Bile acid receptor (Homo sapiens) (UniProt Q96RI1). Put plainly: ATG_FXR_TRANS: Attagene TRANS-FACTORIAL HepG2 Assay for Farnesoid X Receptor (FXR) (AID 2282979).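 Note: hits raise reporter mRNA above DMSO so AC50 marks FXR activation.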 The following applies: HepG2 Attagene TRANS FXR-GAL4 reporter transcription. In a few lines: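 Transient transfection of HepG2 with multiplexed GAL4-UAS reporter units; exogenous FXR-GAL4 chimera. Dose 24 h → TriZol RNA → oligo(dT) RT → PCR, 6-FAM primer extension, HpaI cut → CE. Gain vs DMSO.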

In test [2] the target is Oxysterols receptor LXR-alpha (Homo sapiens) (UniProt Q13133). Put plainly: ATG_LXRa_TRANS: Attagene TRANS-FACTORIAL HepG2 Assay for human Liver X Receptor alpha (LXRa) (AID 2282980). To be noted: HepG2 Attagene TRANS reporter, LXRa transactivation. In a few lines:
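Transfect HepG2 with GAL4-UAS multiplex reporter constructs (TRANS format, chimeric receptor-GAL4); treat 24 h; extract RNA, reverse-transcribe, PCR-amplify, FAM-label, HpaI-digest; resolve fragments by capillary electrophoresis. Upward response vs DMSO.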

Test [3] deals with Oxysterols receptor LXR-beta (Homo sapiens) (UniProt P55055). Put plainly: ATG_LXRb_TRANS: Attagene TRANS-FACTORIAL HepG2 Assay for human Liver X Receptor beta (LXRb) (AID 2282981). To be noted: HepG2 Attagene TRANS GAL4-LXRb reporter, mRNA. The essentials:
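HepG2 cells transiently transfected with GAL4-UAS reporter units for chimeric NR-Gal4 proteins, dosed for 24 h. Reporter transcripts measured by RT-PCR and capillary electrophoresis; gain-of-signal fitting relative to DMSO.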

Test [4] has as its target Nuclear receptor subfamily 4 group A member 2 (Homo sapiens) (UniProt P43354). Put plainly: ATG_NURR1_TRANS: Attagene TRANS-FACTORIAL HepG2 Assay for human Nuclear Receptor Related Protein 1 (NURR1) (AID 2282985). The following applies: HepG2 Attagene TRANS reporter, mRNA readout. The essentials: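 HepG2 cells transiently transfected with NURR1-Gal4 chimera and GAL4-UAS reporter units; after 24 hr compound exposure, reporter mRNA quantified by RT-PCR and capillary electrophoresis; gain of signal fitted against DMSO.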

Test [5] deals with Transcriptional activator Myb (Homo sapiens) (UniProt P10242). Put plainly: ATG_Myb_CIS: Attagene CIS-FACTORIAL HepG2 Assay for human Myeloblastosis (Myb) Proto-Oncogene Transcription Factor (AID 2282986; active = hit-call score of the fitted dose curve at least 0.9, where 1 is the maximum; inactive = score below 0.9). The following applies: HepG2 Attagene CIS-FACTORIAL Myb reporter transcription; actives raise or lower the signal. In a few lines:
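Fluorescence signals from capillary electrophoresis of RT-PCR-amplified reporter cDNA give the read-out. Cells: HepG2 transfected with multiple cis-regulated reporter units. Exposure lasts 24 hours; DMSO defines baseline for gain or loss of signal.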

The target in test [6] is Nuclear respiratory factor 1 (Homo sapiens) (UniProt Q16656). Put plainly: ATG_NRF1_CIS: Attagene CIS-FACTORIAL HepG2 Assay for human Nuclear Respiratory Factor 1 (NRF1) Orphan Gene (AID 2282987; active = hit-call score of the fitted dose curve at least 0.9, where 1 is the maximum; inactive = score below 0.9). To be noted: HepG2 NRF1 cis-element reporter, Attagene multiplex; actives raise or lower the signal. In a few lines: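 Transcriptional reporter readout, one component of a 52-endpoint multiplexed HepG2 panel. Exposure 24 h; mRNA detected via RT-PCR and fluorescent capillary electrophoresis; fitting in both directions against DMSO.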

The nature of test [7]: ATG_NFI_CIS: Attagene CIS-FACTORIAL HepG2 Assay for human Nuclear Factor I (NFI) (AID 2282989; active = hit-call score of the fitted dose curve at least 0.9, where 1 is the maximum; inactive = score below 0.9). The following applies: HepG2 cis-regulatory reporter, NFI response element transcription; actives raise or lower the signal. In a few lines:
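HepG2, transient MRTU, 24 h exposure; RNA→cDNA→PCR→FAM label→HpaI→CE fluorescence. Bidirectional fit, DMSO = baseline.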

The nature of test [8]: ATG_M_06_TRANS: Attagene TRANS-FACTORIAL HepG2 Assay for M06 Transcription Factor (Internal Marker) (AID 2282983).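 Note: reporter transcript level by RT-PCR then capillary electrophoresis fluorescence.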 The following applies: HepG2 Attagene TRANS M06 internal marker reporter. The essentials:
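Transfect HepG2 with MRTUs → dose compounds 24 h → isolate RNA, oligo(dT) RT → PCR with reporter primers → 6-FAM primer extension → HpaI digest → CE fragment analysis. Positive direction vs DMSO.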

Test [9] can be described thus: ATG_M_32_TRANS: Attagene TRANS-FACTORIAL HepG2 Assay for M32 Transcription Factor (Internal Marker) (AID 2282984).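 Note: transcript level of a background control reporter unit measured by RT-PCR and capillary electrophoresis.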 To be noted: HepG2 Attagene TRANS M32 internal marker reporter. In a few lines:
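HepG2 cells transiently transfected with GAL4-UAS reporter units, dosed for 24 hours. Reporter mRNA quantified by RT-PCR, 6-FAM labelling, HpaI digestion and capillary electrophoresis; internal-marker signal fitted upward relative to DMSO.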

Test [10] concerns the target Hepatocyte nuclear factor 4-alpha (Homo sapiens) (UniProt P41235). Kind of test: ATG_HNF4a_TRANS: Attagene TRANS-FACTORIAL HepG2 Assay for human Hepatocyte Nuclear Factor 4 alpha (HNF4a) (AID 2282982). To be noted: HepG2 HNF4a transactivation reporter, mRNA readout. In a few lines:
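HepG2 cells transiently transfected with HNF4a-Gal4 chimera and GAL4-UAS reporter units, dosed for 24 h. Reporter mRNA measured by RT-PCR, fluorescent primer extension and capillary electrophoresis; gain-of-signal fitted relative to DMSO.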

Inconclusive results are not listed. Some compounds were tested as several samples or in several runs, with calls that do not always agree. Calls of active or inactive are those of the source. Rule for the calls, unless noted: active = hit-call score of the fitted dose curve at least 0.9, where 1 is the maximum; inconclusive = response in the unintended direction; inactive = score below 0.9.

Chain of Oxysterols receptor LXR-alpha (Homo sapiens) (Q13133 whole entry, looked up, the tested form may be a part): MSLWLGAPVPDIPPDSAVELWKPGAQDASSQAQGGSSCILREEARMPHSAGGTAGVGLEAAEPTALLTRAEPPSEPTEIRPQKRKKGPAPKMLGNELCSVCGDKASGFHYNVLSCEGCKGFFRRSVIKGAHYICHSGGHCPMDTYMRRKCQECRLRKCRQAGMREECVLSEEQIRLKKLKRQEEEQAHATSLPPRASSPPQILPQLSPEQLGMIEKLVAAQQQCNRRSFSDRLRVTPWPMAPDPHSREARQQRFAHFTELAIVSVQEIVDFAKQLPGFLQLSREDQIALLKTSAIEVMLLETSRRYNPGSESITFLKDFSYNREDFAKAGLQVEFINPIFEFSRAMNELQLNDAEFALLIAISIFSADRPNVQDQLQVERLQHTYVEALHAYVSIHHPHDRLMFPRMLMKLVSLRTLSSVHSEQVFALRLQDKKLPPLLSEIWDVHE
Chain of Nuclear receptor subfamily 4 group A member 2 (Homo sapiens) (P43354 whole entry, looked up, the tested form may be a part): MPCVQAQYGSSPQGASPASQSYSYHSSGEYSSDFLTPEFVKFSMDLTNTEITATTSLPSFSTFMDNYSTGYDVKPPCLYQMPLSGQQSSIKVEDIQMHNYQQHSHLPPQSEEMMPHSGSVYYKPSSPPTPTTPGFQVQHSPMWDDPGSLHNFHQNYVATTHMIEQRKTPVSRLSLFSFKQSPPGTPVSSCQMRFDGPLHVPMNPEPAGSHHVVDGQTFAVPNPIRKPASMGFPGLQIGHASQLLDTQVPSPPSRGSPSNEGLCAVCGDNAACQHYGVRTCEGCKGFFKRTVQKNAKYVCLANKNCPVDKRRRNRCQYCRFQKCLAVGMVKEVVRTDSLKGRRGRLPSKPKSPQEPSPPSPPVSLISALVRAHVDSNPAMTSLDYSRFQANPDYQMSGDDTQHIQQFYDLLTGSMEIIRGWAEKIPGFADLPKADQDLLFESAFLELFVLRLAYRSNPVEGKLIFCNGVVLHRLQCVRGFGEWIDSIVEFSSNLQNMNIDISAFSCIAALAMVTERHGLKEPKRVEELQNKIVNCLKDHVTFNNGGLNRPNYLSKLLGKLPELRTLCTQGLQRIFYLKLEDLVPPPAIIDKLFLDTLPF
Chain of Bile acid receptor (Homo sapiens) (Q96RI1 whole entry, looked up, the tested form may be a part): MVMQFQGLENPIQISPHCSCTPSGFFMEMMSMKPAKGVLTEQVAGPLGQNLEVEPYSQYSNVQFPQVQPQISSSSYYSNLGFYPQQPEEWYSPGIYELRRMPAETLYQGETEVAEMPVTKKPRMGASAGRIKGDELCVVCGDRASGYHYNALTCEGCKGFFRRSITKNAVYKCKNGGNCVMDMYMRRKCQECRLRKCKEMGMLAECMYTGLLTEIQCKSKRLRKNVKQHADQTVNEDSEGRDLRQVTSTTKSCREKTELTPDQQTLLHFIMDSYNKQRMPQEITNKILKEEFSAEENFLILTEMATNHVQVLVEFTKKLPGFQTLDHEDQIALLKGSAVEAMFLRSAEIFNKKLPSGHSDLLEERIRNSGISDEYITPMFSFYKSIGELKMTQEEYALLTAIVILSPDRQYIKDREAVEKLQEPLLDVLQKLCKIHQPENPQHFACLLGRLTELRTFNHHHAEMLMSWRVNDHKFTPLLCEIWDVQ
Chain of Nuclear respiratory factor 1 (Homo sapiens) (Q16656 whole entry, looked up): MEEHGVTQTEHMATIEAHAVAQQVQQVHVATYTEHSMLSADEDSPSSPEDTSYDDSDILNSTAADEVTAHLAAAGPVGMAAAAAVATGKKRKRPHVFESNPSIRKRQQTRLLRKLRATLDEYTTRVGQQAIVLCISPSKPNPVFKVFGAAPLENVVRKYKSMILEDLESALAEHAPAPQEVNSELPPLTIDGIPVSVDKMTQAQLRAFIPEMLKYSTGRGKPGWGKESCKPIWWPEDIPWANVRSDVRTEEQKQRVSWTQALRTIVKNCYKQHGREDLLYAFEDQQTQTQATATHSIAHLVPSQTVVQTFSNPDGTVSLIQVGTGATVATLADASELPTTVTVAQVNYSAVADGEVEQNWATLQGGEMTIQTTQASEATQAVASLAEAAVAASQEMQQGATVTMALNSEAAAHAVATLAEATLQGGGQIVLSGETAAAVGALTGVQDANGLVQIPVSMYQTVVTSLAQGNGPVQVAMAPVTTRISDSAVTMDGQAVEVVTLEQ
Chain of Transcriptional activator Myb (Homo sapiens) (P10242 whole entry, looked up): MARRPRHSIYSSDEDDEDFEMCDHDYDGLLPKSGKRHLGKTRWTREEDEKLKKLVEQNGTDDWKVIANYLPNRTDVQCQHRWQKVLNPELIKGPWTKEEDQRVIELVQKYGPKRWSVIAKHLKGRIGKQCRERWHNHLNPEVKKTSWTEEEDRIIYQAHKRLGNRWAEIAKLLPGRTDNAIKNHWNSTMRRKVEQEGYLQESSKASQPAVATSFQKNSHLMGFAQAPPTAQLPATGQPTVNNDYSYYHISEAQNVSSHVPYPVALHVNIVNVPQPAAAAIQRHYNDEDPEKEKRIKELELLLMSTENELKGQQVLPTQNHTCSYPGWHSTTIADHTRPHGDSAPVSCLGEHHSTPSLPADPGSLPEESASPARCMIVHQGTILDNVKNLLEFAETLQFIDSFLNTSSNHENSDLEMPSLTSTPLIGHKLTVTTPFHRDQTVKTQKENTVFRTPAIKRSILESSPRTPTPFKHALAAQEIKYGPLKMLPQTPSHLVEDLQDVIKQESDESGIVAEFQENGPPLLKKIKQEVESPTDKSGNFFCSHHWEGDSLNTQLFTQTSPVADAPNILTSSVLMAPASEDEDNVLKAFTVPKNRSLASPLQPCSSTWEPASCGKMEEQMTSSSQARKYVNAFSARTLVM
Chain of Hepatocyte nuclear factor 4-alpha (Homo sapiens) (P41235 whole entry, looked up, the tested form may be a part): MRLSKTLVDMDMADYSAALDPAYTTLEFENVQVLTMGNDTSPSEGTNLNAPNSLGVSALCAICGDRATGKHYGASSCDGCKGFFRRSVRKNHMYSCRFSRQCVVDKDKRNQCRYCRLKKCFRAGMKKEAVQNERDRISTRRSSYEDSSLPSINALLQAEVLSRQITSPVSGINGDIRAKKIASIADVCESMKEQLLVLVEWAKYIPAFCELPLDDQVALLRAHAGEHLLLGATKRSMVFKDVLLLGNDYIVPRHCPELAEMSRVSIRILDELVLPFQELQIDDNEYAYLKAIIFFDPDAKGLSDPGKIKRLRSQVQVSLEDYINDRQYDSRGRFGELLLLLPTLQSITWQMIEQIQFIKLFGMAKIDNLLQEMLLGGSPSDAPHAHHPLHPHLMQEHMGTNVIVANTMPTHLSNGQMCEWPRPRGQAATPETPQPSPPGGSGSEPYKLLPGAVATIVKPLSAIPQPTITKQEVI
Chain of Oxysterols receptor LXR-beta (Homo sapiens) (P55055 whole entry, looked up, the tested form may be a part): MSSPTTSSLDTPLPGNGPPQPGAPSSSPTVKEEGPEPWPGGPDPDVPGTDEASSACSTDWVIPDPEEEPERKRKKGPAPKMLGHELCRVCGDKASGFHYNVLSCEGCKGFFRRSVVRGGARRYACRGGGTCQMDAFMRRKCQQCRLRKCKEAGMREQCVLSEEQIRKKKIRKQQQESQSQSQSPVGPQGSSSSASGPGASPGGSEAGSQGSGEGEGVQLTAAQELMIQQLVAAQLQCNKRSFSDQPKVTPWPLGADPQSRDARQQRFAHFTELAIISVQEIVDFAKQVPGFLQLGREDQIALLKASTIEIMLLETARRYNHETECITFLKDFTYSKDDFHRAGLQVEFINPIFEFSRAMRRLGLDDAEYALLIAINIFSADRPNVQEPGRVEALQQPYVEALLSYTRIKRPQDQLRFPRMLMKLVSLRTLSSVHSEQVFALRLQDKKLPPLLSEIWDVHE

In the case of `CC(=O)S[C@H](C(=O)N[C@H]1Cc2ccccc2[C@H]2CCC[C@@H](C(=O)O)N2C1=O)C(C)C`, the outcome in test [1], in test [2], in test [3], in test [4], in [5] and in [6] was inactive. The outcome in test [7] was inactive.
Consider `CCc1nc(N)nc(N)c1-c1ccc(Cl)cc1`, for which the compound was classed as inactive in test [1], in test [8], in [5] and in test [7]. In test [6], the AC50 is 48.8 µM (active).
Consider `O=C(O)c1cccnc1`, for which the call in test [1], in [8], in test [9], in test [4], in test [5] and in test [6] was inactive. For the same compound, the outcome in test [7] was inactive.
As to `c1ccc2occc2c1`, the compound was called inactive in test [1], in [2], in test [3], in [8], in test [4] and in [5]. Further, the outcome in test [6] and in test [7] was inactive.
Turning to `CC(C)COC(=O)CCCCC(=O)OCC(C)C`, the outcome in [1], in test [3], in test [10], in test [9], in test [5] and in test [6] was inactive. In addition, the compound was called inactive in test [7].
Regarding `O=C(Oc1ccccc1)c1cccc(C(=O)Oc2ccccc2)c1`, the result in [1], in test [8], in test [9], in test [4], in [5] and in test [6] was inactive. For the same compound, in [7], the outcome was inactive.
With `CCN(CC)CCOc1ccc(C(=C(Cl)c2ccccc2)c2ccccc2)cc1`, the AC50 was 14.8 µM (active) in test [1], 14.5 µM (active) in test [5], 14.7 µM (active) in test [6] and 14.8 µM (active) in test [7]. Further, the compound was classed as inactive in [1], in test [2], in test [3], in [10], in test [8] and in test [9]. Moreover, the call in [5], in test [6] and in test [7] was inactive.
On to `CCCCC(CC)COP(=O)(OCC(CC)CCCC)OCC(CC)CCCC` (stereo not given), for which the outcome in test [1], in test [8], in test [5], in [6] and in test [7] was inactive.
In the case of `CCCCCCC(C=O)=Cc1ccccc1`, the compound was called inactive in [1], in [2], in [3], in [10], in test [8] and in test [9]. For the same compound, the result in test [4], in test [5], in [6] and in [7] was inactive. Further, the concentration at half-maximal activity (AC50) in [7] is 60 µM (active).
As for `NC=O`, the compound was classed as inactive in test [2], in test [3], in test [10], in test [8], in test [4] and in test [5]. The outcome in test [6] and in test [7] was inactive.
For `CCCCCCCCCC[N+](C)(C)[O-]`, the outcome in test [2], in [3], in test [9], in test [5], in [6] and in [7] was inactive.
Take `O=C(NS(=O)(=O)/C=C/c1cccs1)c1ccc(F)cc1Br`: the outcome in test [2], in test [9], in test [5], in test [6] and in [7] was inactive.
For `CC(C)(O)c1ccc(CNC(=O)c2cccnc2Oc2ccc(F)cc2)cc1`, the call in test [2], in test [3], in test [9], in test [5], in test [6] and in test [7] was inactive.
`Nc1nc(=S)c2[nH]cnc2[nH]1`: the compound was called inactive in test [2], in test [3], in [10], in test [8], in test [4] and in [5]. Moreover, the call in [6] and in test [7] was inactive.
As to `CC(C)c1cccc(C(C)C)c1NC(=O)NS(=O)(=O)c1cc(C(C)(C)O)co1`, the compound was called inactive in test [3], in test [10], in test [8], in test [4], in [5] and in test [6]. Also, the compound was classed as inactive in [7].
On to `COC(=O)CCC(=O)OC`, for which the call in [1], in test [5], in test [6] and in test [7] was inactive.
Take `CC(=O)OCC(COC(C)=O)OC(C)=O`: the compound was called inactive in test [3], in [10], in [8], in test [5], in test [6] and in test [7].
For `CS(=O)(=O)c1ccc([C@@H](C[C@H]2CCC(=O)C2)C(=O)Nc2cnccn2)cc1Cl`, the outcome in test [2], in test [3], in test [10], in [8], in [9] and in test [4] was inactive. Also, the compound was classed as inactive in test [5], in [6] and in [7].
Consider `NCCOCCOCCN`, for which the compound was called inactive in test [3], in test [8], in [9], in test [4], in [5] and in test [6]. Besides, the compound was classed as inactive in [7].
For the compound `CN(C)C(=O)NC1(c2ccccc2)CCN(CC[C@@]2(c3ccc(F)c(F)c3)CN(C(=O)c3ccccc3)CCO2)CC1`, the outcome in test [1], in test [5], in [6] and in test [7] was inactive.
